Experimental data published in PubChem BioAssay (NCI).
Compounds without any hit were thinned out: in the full panel of roughly 83,000, 20% have a hit.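 Assay: single dose, 48 h. Readout: percent growth (0 = no net growth; negative = cell death). Active: <10.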 Calls of active or inactive are those of the source.

tested on: OVCAR-5 ovarian; experiment: NCI-60 one-dose screen, 48 h (100 = growth as untreated, 0 = no growth, -100 = all killed); conditions: 10 µM
Description: Growth inhibition of the OVCAR-5 human tumor cell line is measured as a screen for anti-cancer activity. Cells are grown in 96 well plates and exposed to the test compound for 48 hours. Compounds are tested at a single concentration, which is 10^-5 M for most compounds. The reported endpoint is percent growth (GI% or GIPRCNT), where numbers from 0 - 100% represent growth inhibition, and numbers from -100% - 0 represent cell death. For example, a value of 40 represents 60% growth inhibition. A value of 0 means no net growth occurred over the course of the experiment. A value of -40 indicates 40% of cells at the beginning of the experiment died by the end of the experiment. A value of -100 means all cells are dead at the end of the experiment.
NCI-60 Human Tumor Cell Lines Screen was performed using the standard one-dose NCI protocol, which is described in more detail at https://dtp.cancer.gov/discovery_development/nci-60/default.htm.
Compounds with GIPRCNT values below 10 were considered active. Activity score was based on GIPRCNT using the following formula: […]
Score is 0 for GIPRCNT values of 100 or above, 50 for GIPRCNT values of 0, and 100 for GIPRCNT values of -100.

Compound | growth
Cc1c(Cl)cccc1NC(=O)CCCl | 106% (inactive)
NS(=O)(=O)Oc1ccc(-c2ccc3sccc3c2)cc1 | 88.8% (inactive)
COc1cc(-c2nn(-c3cccc(NC(=O)CN4CCOCC4)c3)cc2-c2cccnc2)ccc1Cl | 108% (inactive)
O=C(Nc1ccc(NS(=O)(=O)c2ccc(F)cc2)cc1)C12CC3CC(CC(C3)C1)C2 | 97.1% (inactive)
CCOC(=O)c1sc2ncnc(Nc3ccc4c(cnn4C(=O)Nc4ccc(C)c(Cl)c4)c3)c2c1C | 110% (inactive)
CCCCC1(O)CCCCC1 | 112% (inactive)
COc1cc2c(cc1NC(=O)C(F)(F)F)-c1ccc(NC(=O)C(F)(F)F)cc1C2 | 99% (inactive)
O=C1c2ccccc2C(=O)c2c1ccc(C(Br)Br)c2[N+](=O)[O-] | 49.7% (inactive)
COCCn1cc(-c2nc(-c3cccnc3)cs2)c2cc(F)ccc21 | 92.7% (inactive)
CCN1CCN(CCC(=O)Nc2cccc(-n3cc(-c4ccncc4)c(-c4ccc(Cl)c(OC)c4)n3)c2)CC1 | 37.6% (inactive)
OCC1OC(n2cnc3c(NCc4ccco4)ncnc32)C(O)C1O (stereo not given) | 28.8% (inactive)
Clc1nc2ccccc2cc1Cn1nnc(Cc2ccccc2)n1 | 104% (inactive)
O=C(CSc1nnc(-c2cccnc2SCc2ccccc2)o1)Nc1nc(Cl)cc(Cl)n1 | 106% (inactive)
Cc1nn(-c2ccc(-c3ccc(OC(F)(F)F)cc3)cc2)c2nc(Cc3ccccc3)nc(N)c12 | 57.6% (inactive)
COc1ccc(N=Nc2cc(OC)c(OC)c(OC)c2)cc1 | 77.8% (inactive)
CS(=O)(=O)c1nccc(-c2c(-c3cccc(O)c3)nc3sccn23)n1 | 99.3% (inactive)
Nc1nc(Cn2c(-c3nonc3N)nc3ccccc32)nc(N2CCCCC2)n1 | 109% (inactive)
O=C1/C=C/[C@@H](O)[C@@H]2C[C@@H](O)C[C@H]2/C=C/CCC[C@H](CCc2ccc(NC(=S)Nc3ccc4c(c3)C(=O)OC43c4ccc(O)cc4Oc4cc(O)ccc43)cc2)O1 | 17.9% (inactive)
CC(=O)[C@H]1CC[C@]2(C)[C@@H]1CC[C@@H]1[C@@]3(C)CC(CCC#N)(CCC#N)C(=O)C(C)(C)[C@@H]3CC[C@]12C | 88.5% (inactive)
COc1ccc(/C=C2/SC(=S)NC2=O)c(OC)c1OC | 72.8% (inactive)

Compound | growth
S=c1cnc2ccccc2[nH]1 | 104% (inactive)
Nc1ccc(CC[C@H]2CCC/C=C/[C@@H]3C[C@H](O)C[C@H]3[C@H](O)/C=C/C(=O)O2)cc1 | 11.4% (inactive)
O=S(=O)(Oc1ccc(-c2ccc3sccc3c2)cc1)c1ccccc1 | 97.3% (inactive)
Clc1ccc(/C=C2\CCCC3C2=Nc2ccccc2NC3c2ccc(Cl)cc2)cc1 (stereo not given) | 93.8% (inactive)
CN1C(=O)C2(Nc3cc(Cl)ccc3S2)c2cc(Cl)ccc21 (stereo not given) | 107% (inactive)
O=C(O)c1cc([N+](=O)[O-])ccc1Oc1ccccc1 | 101% (inactive)
CNC(=O)c1cc(Oc2ccc3c(c2)sc2nc(-c4ccc(NC(=O)Nc5ccc(Cl)c(C(F)(F)F)c5)cc4)cn23)ccn1 | 93.4% (inactive)
COc1ccc(-c2cc(-c3ccc(Cl)cc3)nc(SCCCCCCC(=O)NO)n2)cc1OC | 56.2% (inactive)
OCCn1cccn1 | 107% (inactive)
O=C1C=C(Nc2cccc(Br)c2)c2ccccc2C1=O | 73.1% (inactive)
COc1ccccc1-n1c(-c2sc(NC(C)=O)nc2C)n[nH]c1=S | 109% (inactive)
CSc1nc(S(C)(=O)=O)nc2[nH]c(=O)[nH]c12 | 96.3% (inactive)
COc1cc(CNC(=O)C2CSC3(C)c4ccccc4C(=O)N23)cc(OC)c1OC (stereo not given) | 102% (inactive)
C[C@]12CC[C@@H]3c4ccc(O)cc4CC[C@H]3[C@@H]1CC[C@@H]2NS(=O)(=O)c1ccc(C(F)(F)F)cc1 | 90.5% (inactive)
CCN1C(=O)CC(SC2CC(=O)N(CC)C2=O)C1=O (stereo not given) | 106% (inactive)
COc1cccc(CNc2cccc3cn[nH]c23)c1O | 106% (inactive)
Cc1c(Cl)cccc1NC(=O)CN1CCOCC1 | 111% (inactive)
CC(=O)Nc1ccc(S(=O)(=O)N/N=C(\C)c2ccc(C)cc2C)cc1 | 98.4% (inactive)
Cc1ccc2nc(Cl)c(-c3nc4ccccc4o3)cc2c1 | 97.8% (inactive)
CO[C@H]1CC(O[C@@H]2/C(C)=C/C[C@@H]3C[C@@H](C[C@]4(C=C[C@H](C)[C@@H](C5CCCCC5)O4)O3)OC(=O)[C@@H]3C=C(C)[C@@H](O)[C@H]4OC/C(=C\C=C\[C@@H]2C)[C@]43O)O[C@@H](C)C1O[C@H]1C[C@H](OC)[C@@H](O)[C@H](C)O1 (stereo not given in full) | -65.3% (active)
